According to the supplement of paper PMC3334620:
The full ranking holds about 33,000 sequences; the median of “E-score (-0.5 to 0.5)” is about -0.054, and the highest 2% start at about 0.35. The list comes from a sample in which the highest values are over-represented; it also holds similar and randomly drawn sequences.

Each sequence was assayed against T1, Stb5 (UniProt P38699) (assay: PBM E-score (8-mer binding enrichment) (E-score (-0.5 to 0.5)); higher = stronger / more preferred TF binding). Conditions: protein concentration: 200 nM; construct: GST-full length.
T1 sequence: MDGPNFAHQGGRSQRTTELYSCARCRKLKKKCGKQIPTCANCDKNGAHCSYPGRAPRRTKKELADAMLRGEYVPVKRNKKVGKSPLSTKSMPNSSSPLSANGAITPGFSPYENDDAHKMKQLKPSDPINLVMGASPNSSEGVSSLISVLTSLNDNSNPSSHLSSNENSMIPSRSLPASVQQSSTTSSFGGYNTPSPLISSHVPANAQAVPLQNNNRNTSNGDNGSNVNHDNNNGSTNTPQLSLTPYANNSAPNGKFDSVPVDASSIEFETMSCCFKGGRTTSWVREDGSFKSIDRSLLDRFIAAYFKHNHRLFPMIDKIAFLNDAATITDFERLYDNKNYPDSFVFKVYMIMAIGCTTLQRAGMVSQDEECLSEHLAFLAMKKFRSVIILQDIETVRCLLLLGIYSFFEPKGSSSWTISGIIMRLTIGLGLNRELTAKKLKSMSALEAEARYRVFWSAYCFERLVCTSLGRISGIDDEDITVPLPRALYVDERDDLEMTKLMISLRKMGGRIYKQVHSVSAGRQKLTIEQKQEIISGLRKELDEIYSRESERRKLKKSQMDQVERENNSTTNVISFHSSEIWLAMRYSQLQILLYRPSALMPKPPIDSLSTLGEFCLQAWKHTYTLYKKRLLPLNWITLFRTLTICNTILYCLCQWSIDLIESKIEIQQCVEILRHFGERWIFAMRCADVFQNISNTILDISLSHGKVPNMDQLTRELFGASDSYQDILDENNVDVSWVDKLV
Method: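 Universal 'all 10-mer' protein binding microarrays (Agilent AMADID 015681) probed with GST-tagged S. cerevisiae TFs (full-length or DBD) made by in vitro transcription/translation (PURExpress), about 100-200 nM. Bound TF was detected with fluorescent anti-GST. Each ungapped 8-mer (which stands for itself and its reverse complement) is scored by the PBM enrichment score (E-score), a modified Wilcoxon-Mann-Whitney statistic from -0.5 to +0.5, computed with the Universal PBM Analysis Suite. Scale: above 0.35 generally sequence-specific binding.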

| Sequence | PBM E-score |
| --- | --- |
| CATAGCGC | 0.161 |
| CCAGCGCG | -0.0713 |
| AAGGACCA | -0.0213 |
| AGGTCCGC | 0.425 |
| AAGAGTGC | -0.0116 |
| AATACCAT | -0.0252 |
| GGGCCGAC | 0.355 |
| AACCGCCG | 0.362 |
| ACACCGAA | 0.386 |
| CCCCCGTC | 0.233 |
| TACAGATA | 0.048 |
| GGATAGGA | -0.00719 |
| CGCTTCCG | 0.208 |
| ACTCCGCC | 0.384 |
| AACCTTGC | -0.0575 |
| AGATAGAC | -0.0476 |
| ATCTGGTC | -0.153 |
| TACAACCA | -0.0508 |
| TCACCGCA | 0.305 |
| AACCGCTA | 0.0216 |
| GTGGCACA | -0.325 |
| CTCAAATC | -0.136 |
| ATCCCGAC | 0.39 |
| AAGGACCG | 0.383 |
| GCCGCTAC | 0.39 |

| Sequence | PBM E-score |
| --- | --- |
| AAACCGGT | 0.304 |
| ATGAGCTC | -0.262 |
| ACCGCCCC | 0.367 |
| AAATTGAC | 0.0873 |
| AAAGCGGG | 0.297 |
| CCCCCCGC | 0.068 |
| ATAATACG | 0.153 |
| ACCGACAG | 0.363 |
| AAAGAGAA | -0.00974 |
| TCCAACAA | -0.129 |
| CATGAACA | -0.0519 |
| CGACGGTC | 0.315 |
| CGTGCCGA | 0.212 |
| CCTGTGAC | -0.0962 |
| CGCTTACG | 0.123 |
| AACTAGCC | -0.148 |
| CGGTCCGC | 0.298 |
| AACCCCTT | 0.0178 |
| CACACCGA | 0.344 |
| ACACACCC | 0.0669 |
| CTCATCGC | -0.0444 |
| CAGGCATG | -0.111 |
| ACCTCCGG | 0.372 |
| ACGGGCAG | -0.0575 |
| AAGACCGC | 0.443 |

| Sequence | PBM E-score |
| --- | --- |
| AGGCGCTA | 0.0525 |
| AATCGCCG | 0.407 |
| CGGATATC | 0.193 |
| AGACAGGG | -0.161 |
| CAGGCCGC | 0.187 |
| AACCTCCT | -0.234 |
| TCCGTGCA | 0.23 |
| AGCTGTTA | -0.234 |
| CACTGTCA | -0.352 |
| CGCTGATC | 0.0743 |
| CGGGAATA | 0.456 |
| ATGCCGTC | 0.352 |
| CTTATCAA | -0.125 |
| AGCCCCGG | 0.404 |
| AGAATGAT | -0.254 |
| AGCTCTCC | -0.325 |
| CGCGTCAC | -0.194 |
| GGGGTTAA | 0.404 |
| CGAGTTTA | 0.179 |
| CTTACCCC | 0.222 |
| AACTCCAT | 0.144 |
| AACCCCCT | -0.247 |
| AGGTGTCC | -0.164 |
| ACCGGCAT | 0.337 |
| AAATTCAG | -0.221 |

| Sequence | PBM E-score |
| --- | --- |
| GCCGATCC | 0.207 |
| AACCGGCA | 0.106 |
| AGGAGACA | -0.131 |
| AGACCGCC | 0.364 |
| AGCTACAC | -0.174 |
| GCCCTACC | -0.0725 |
| GGGTCCGA | 0.332 |
| AGTACCCG | 0.0305 |
| CTTTTATC | 0.161 |
| AGGGTATA | 0.217 |
| AGCGCCGG | 0.376 |
| GGCTAGTA | -0.139 |
| GGGACTGA | -0.172 |
| CACCGTAC | 0.213 |
| ATAATCCC | 0.389 |
| ACCCCGCT | 0.437 |
| GTCACCGA | 0.285 |
| CACGGTGA | 0.282 |
| ATATCCGC | 0.402 |
| AATCACCA | -0.0307 |
| CATAAGCG | 0.0871 |
| CACACTAG | -0.189 |
| GCCCGACC | 0.306 |
| GAATCGAA | -0.175 |
| CATCTAGC | -0.12 |

| Sequence | PBM E-score |
| --- | --- |
| AGTGATAC | -0.128 |
| CCGACGAC | 0.312 |
| AGCCGCCT | 0.0174 |
| CGCACCTC | -0.0539 |
| CGACCAGC | 0.128 |
| AACCCCCG | 0.401 |
| ACATTAGC | -0.083 |
| CCTAGGTC | -0.15 |
| CGGAGACA | 0.398 |
| CAGCGGCA | 0.198 |
| AGGCGGGA | 0.234 |
| ACCATCCA | -0.118 |
| AGGGCTCA | -0.23 |
| CACCCCGC | 0.394 |
| CACCGATA | 0.351 |
| AAGTGCCC | 0.0216 |
| ATCCGCCC | 0.218 |
| ATACCGGC | 0.304 |
| AGCGGCAC | 0.355 |
| AAACTCAC | -0.172 |
| CCTCCGCG | 0.157 |
| AGGCGCGA | -0.00867 |
| AATGCCGC | 0.448 |
| CCAAGGTA | -0.11 |
| CCAGAGGG | -0.0691 |

| Sequence | PBM E-score |
| --- | --- |
| AAAGGCCG | 0.446 |
| CGGGGTAA | 0.424 |
| CCTCCTTC | -0.213 |
| CTAATCAC | 0.189 |
| CGTGTACA | -0.00441 |
| GGGACATA | 0.132 |
| GTTACTTA | 0.0421 |
| ACTCCGTC | 0.367 |
| GACCCCGC | 0.391 |
| ATACCAAT | -0.00644 |
| ATAGCACA | -0.124 |
| ATGGGTGA | -0.12 |
| AGCGAGAC | -0.0631 |
| CGCGGTCA | 0.21 |
| ACAGTGAA | -0.147 |
| AATGCCTG | -0.102 |
| GCGGTGTA | 0.421 |
| ACTGAAGC | -0.111 |
| GGGGACTA | -0.0234 |
| AAAGCCCC | 0.246 |
| AGCGACTG | -0.328 |
| ATGTCCGC | 0.443 |
| CCGATAGA | 0.249 |
| ACCCCTGA | -0.108 |
| ACGGACCG | 0.297 |

| Sequence | PBM E-score |
| --- | --- |
| ACGACGGA | 0.227 |
| GCGGTGAC | 0.358 |
| ACCGCTGA | 0.255 |
| AATGTCCA | -0.0901 |
| AAAGCACC | 0.311 |
| CCGTATCA | 0.145 |
| AAACCCGC | 0.414 |
| CCAATCTA | -0.0421 |
| ATATTCCC | 0.372 |
| ATGCCGAG | 0.147 |
| ACCCTGCG | -0.165 |
| GGCAGTAA | 0.256 |
| CCCTTGGC | -0.224 |
| CCGCGGCA | 0.367 |
| ATGTGGTA | -0.222 |
| CCCCGGGG | 0.393 |
| AGCCCGAC | 0.373 |
| GGCGGACA | 0.357 |
| AAGGCCTG | -0.0882 |
| ACCAAAAG | -0.113 |
| ACGCTCCG | 0.174 |
| ACCGCTCT | 0.226 |
| AAGCCCGG | 0.411 |
| CCATGACG | 0.0201 |
| CACCGTCG | 0.373 |

| Sequence | PBM E-score |
| --- | --- |
| AAACTCCT | 0.0448 |
| ATACACCA | -0.0712 |
| AAGTGCGA | 0.187 |
| ACCCGATC | 0.19 |
| GAAAACCC | 0.278 |
| CGCCGCCC | 0.352 |
| ACGCTCGC | -0.078 |
| AGGCGGGG | 0.38 |
| ACCAAACG | 0.0282 |
| CTTGGGCA | -0.0874 |
| ACCACTGA | -0.202 |
| AGCGGTTA | 0.122 |
| GCCCCGAA | 0.198 |
| CGGGCTCA | 0.358 |
| CCTGCTAG | -0.0487 |
| AACCCCGT | 0.448 |
| AGGCCGAT | 0.295 |
| ACCGGCAG | 0.277 |
| GCGACGGA | 0.283 |
| TAACAGTA | -0.227 |
| CGACCCGA | 0.117 |
| GACAACTA | -0.06 |
| GTCCCCGA | 0.185 |
| GCACCGAC | 0.45 |
| TGGAATAA | -0.14 |

| Sequence | PBM E-score |
| --- | --- |
| ATACCCGG | 0.239 |
| CGAAGTTC | -0.147 |
| CCACCGAC | 0.346 |
| ATCGGTGG | 0.276 |
| AGCCGGCC | 0.111 |
| CCGCCGGC | 0.421 |
| AACATGGT | -0.217 |
| AACCGTGT | -0.115 |
| ACCCACGT | -0.257 |
| CCACCGGC | 0.322 |
| CGGACGTA | 0.407 |
| ATTGCCGG | 0.408 |
| AACAGCGG | 0.366 |
| CACAAAAG | 0.0345 |
| ACCTTACA | -0.0752 |
| AATCCGCG | 0.21 |
| GGGCCTAC | 0.066 |
| AACGCGAC | -0.173 |
| CTGTCCGA | 0.201 |
| CCTGATCC | -0.125 |
| GCCGCGGA | 0.299 |
| CCCATTGC | 0.0345 |
| CTTCCCGA | 0.0298 |
| GACCCCGA | 0.377 |
| ACGCCTAT | -0.198 |
